# Screening data deposited in PubChem by several laboratories.
# Hits are enriched below; roughly 2.5% of the tested compounds scored in any of these assays.
# HDAC3 inhib – HDAC3 deacetylase inhibitors, primary screen, biochemical, fluorescence, cell-free homogeneous; Histone deacetylase 3 (Homo sapiens), O15379; recombinant HDAC3, fluorogenic peptide/trypsin coupled; inhibition, % at 8.3 µM; actives 0.15% (n = 320,000); AID 2718, 2010; in the data active = inhibition above about 26%, passing the limit was not always enough; inconclusive = no clear call, values can overlap the other calls
# PfM18AAP inh-1 – PfM18AAP inhibitors, malaria aminopeptidase, primary screen, biochemical, QFRET, recombinant enzyme; AID 1822, 2009; actives 1.2% (n = 290,000); inhibition, % at 7.35 µM; H-Glu-NHMec fluorogenic cleavage; M18 aspartyl aminopeptidase (Plasmodium falciparum 3D7);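 active = inhibition above the campaign mean inhibition over all tested compounds plus 3 SD, cut at about 28% in these data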;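 note: 0% = plate median of test compound wells and 100% = 2 mM ZnCl2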
# PHOSPHO1 block – PubChem AID 1565; inhibition, % at 13.3 µM; actives 1.1% (n = 290,000); recombinant PHOSPHO1, absorbance phosphatase assay; in the data active = inhibition above about 60%
# Target sequence (Q8TCT1 whole entry, looked up): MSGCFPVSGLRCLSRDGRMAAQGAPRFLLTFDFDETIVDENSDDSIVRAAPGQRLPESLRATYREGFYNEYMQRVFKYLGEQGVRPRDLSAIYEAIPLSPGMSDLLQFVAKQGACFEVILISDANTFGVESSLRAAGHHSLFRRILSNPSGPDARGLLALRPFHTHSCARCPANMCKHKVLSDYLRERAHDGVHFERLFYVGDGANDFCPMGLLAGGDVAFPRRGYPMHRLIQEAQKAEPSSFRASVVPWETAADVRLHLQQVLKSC
# SUMO HTRF inh – inhibitors of in vitro SUMOylation cascade, primary screen, biochemical, HTRF, uHTS; HTRF SUMOylation assay, SAE1/SAE2 + UBC9; inhibition, % at 35 µM; actives 0.36% (n = 290,000); AID 2006, 2009; in the data active = inhibition above about 50%, passing the limit was not always enough; inconclusive = no clear call, values can overlap the other calls
# p97 ATPase inh – inhibitors of human p97 ATPase, primary screen, biochemical | Transitional endoplasmic reticulum ATPase (Homo sapiens), P55072 | recombinant p97 ATPase, Kinase-Glo ATP luminescence, 3 h | inhibition, % at 8 µM | actives 0.42% (n = 220,000); in the data active = inhibition above about 15%;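 note: 0% = DMSO vehicle and 100% = wells lacking enzyme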
# G6PDH CS – L. mesenteroides G6PDH inhibitors, counter-screen for G6PDH-coupled screening assays, biochemical, Leuconostoc mesenteroides enzyme; AID 1020, 2008; glucose-6-phosphate dehydrogenase [Leuconostoc mesenteroides]; inhibition, % at 5 µM; Purified L. mesenteroides G6PDH, diaphorase/resazurin coupled fluorescence, 45 min; actives 0.12% (n = 200,000); in the data active = inhibition above about 50%
# PfM18AAP inh-2 – PfM18AAP inhibitors, malaria aminopeptidase, confirmation, biochemical, QFRET, recombinant enzyme, triplicate | actives 28% (n = 2,400) | shares compounds with PfM18AAP inh-1 | H-Glu-NHMec fluorogenic cleavage | inhibition, % at 7.35 µM;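 active = mean inhibition over replicate wells above the hit cutoff set for the earlier primary screen, cut at about 29% in these data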;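 note: 0% = median of test compound wells and 100% = 2 mM ZnCl2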
# CTSL1 counter – cathepsin L1 inhibitors, retest, confirmation, counter-screen for PFM18AAP inhibitor project, biochemical, QFRET, triplicate; shares compounds with PfM18AAP inh-1; purified cathepsin L1, Z-Leu-Arg-MCA fluorescence; inhibition, % at 5.96 µM; 2,400 tested, under 10 active;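 active = average inhibition across replicates above the hit cutoff set in the earlier primary screen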;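 note: 0% = median of test compound wells and 100% = Z-Phe-Ala-diazomethylketone 1 µM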
# Target sequence (P07711 whole entry, looked up): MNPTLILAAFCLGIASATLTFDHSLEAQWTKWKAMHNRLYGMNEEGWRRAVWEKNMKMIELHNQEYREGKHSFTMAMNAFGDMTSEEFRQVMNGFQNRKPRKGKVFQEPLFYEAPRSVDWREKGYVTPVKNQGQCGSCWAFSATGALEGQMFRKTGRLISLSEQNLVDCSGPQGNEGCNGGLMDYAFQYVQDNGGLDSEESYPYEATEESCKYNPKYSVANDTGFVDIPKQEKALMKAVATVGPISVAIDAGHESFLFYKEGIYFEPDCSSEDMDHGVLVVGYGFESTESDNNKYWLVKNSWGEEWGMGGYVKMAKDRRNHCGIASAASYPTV
# An asterisk follows results filed as active; ? = inconclusive; nt = not tested or not shown.
SMILES,HDAC3 inhib,PfM18AAP inh-1,PHOSPHO1 block,SUMO HTRF inh,p97 ATPase inh,G6PDH CS,PfM18AAP inh-2,CTSL1 counter
C(=N\Nc1nn2cnnc2c2ccccc12)/c1ccco1,1,44*,1,10,-1,5,-23,-1
O=C(CNC(=O)c1ccccc1)NCC(=O)OCC(=O)c1ccc(F)cc1,2,-11,4,1,-5,10,nt,nt
O=S(=O)(Nc1ccc(S(=O)(=O)N2CCCC2)cc1)c1ccc(F)cc1F,6,nt,nt,nt,nt,nt,nt,nt
COc1ccc(/C=N/N2C(=O)CSC2=S)cc1,2,49*,50,5,1,-3,-5,2
Cc1ccccc1NC(=S)C1=C(O)c2sccc2N(C)S1(=O)=O,-1,33*,92*,22,3,6,-47,3
CCN1/C(=C/c2cc[n+](CCCS(=O)(=O)[O-])c3ccccc23)Sc2ccccc21,13,33*,-2,10,-3,-3,-45,-2
CCOc1ccc(NC(=O)c2ccc(NS(=O)(=O)c3cccs3)cc2)cc1,0,11,23,-5,nt,nt,nt,nt
CCOc1ccc(C(=S)NC2CCCCC2)cc1OCC,-4,37*,nt,-8,nt,nt,18,-3
Oc1ccc(-c2nc3ccc4ccccc4c3c3c2CCC3)cc1O,1,47*,-10,-34,7,-27,32*,-1
N#CC1=C(N)Nc2ncnn2C1c1ccccc1 (centres undefined),-3,38*,9,20,0,12,-41,0
CCN1CCN(C(=S)c2ccc(Cl)cc2)CC1,7,44*,94*,6,3,2,36*,0
O=C(/C=C/c1cccs1)N1CCN(c2ccc(O)cc2)CC1,0,45*,0,16,-1,2,-10,5
CN(C)c1ccc(C(=S)NC2CCCCC2)cc1,4,33*,-130,5,1,8,5,2
CC1CCCN(C2(O)C(=O)Nc3ccc([N+](=O)[O-])cc32)C1 (centres undefined),0,-6,nt,21,nt,nt,nt,nt
Nc1nc(Nc2cccc(Cl)c2)n[nH]1,0,43*,3,2,8,nt,7,2
Cc1cc(SCC(=O)c2cccc([N+](=O)[O-])c2)nc(=O)[nH]1,13,10,26,12,nt,nt,nt,nt
C/C(=N/NC(=O)CNC(=O)C1COc2ccccc2O1)c1ccc2c(c1)OCCO2 (centres undefined),3,-5,28,-1,-1,-7,nt,nt
CCOc1ccccc1N(CC(=O)NCCc1ccccc1)C(=O)CCC(=O)Nc1ccccn1,-2,2,24,1,nt,nt,nt,nt
COc1ccc(-c2nnc3sc(C4CCCCC4)nn23)cc1OC,1,-3,14,13,-8,0,nt,nt
CC1CCC(C(C)C)C2=C1C(C#N)(C#N)C(C#N)(C#N)C(c1ccccc1)N2 (centres undefined),7,36*,10,8,11,9,-32,-2
Cc1cccc(C2NC(=O)c3c(sc(C)c3C)N2)c1O (centres undefined),1,52*,41,15,5,4,-30,2
CC(Sc1ccc(S(=O)(=O)N2CCOCC2)cc1[N+](=O)[O-])C(=O)O (centres undefined),-2,33*,7,11,1,27,-34,-7
O=C(Nn1cnnc1)c1ccccc1Cl,0,55*,28,12,nt,nt,40*,-1
O=C(CSc1cccc2cccnc12)N/N=C/c1cccc(O)c1,-11,11,32,15,0,-4,nt,nt
CC(C)(C)OC(=O)N[C@@H](Cc1ccccc1)c1nnc(SCC(N)=O)o1,0,2,-10,-4,2,nt,nt,nt
SMILES,HDAC3 inhib,PfM18AAP inh-1,PHOSPHO1 block,SUMO HTRF inh,p97 ATPase inh,G6PDH CS,PfM18AAP inh-2,CTSL1 counter
O=S(=O)(NNc1ccc(F)cc1F)c1cccc(Cl)c1,1,36*,31,-9,nt,nt,-234,0
O=C(COc1cccc(C(F)(F)F)c1)N1CCN(c2ccc(O)cc2)CC1,9,33*,21,4,1,2,-24,4
C/C(=N\Nc1ccc(C(=O)O)cc1)c1ccc(S(=O)(=O)NCc2ccco2)cc1,2,36*,19,12,2,nt,1,2
COc1ccc(NC(=O)C(C)N2C(=O)C3CC=C(Cl)CC3C2=O)cc1 (centres undefined),1,-7,-2,-1,nt,nt,nt,nt
N#Cc1c(-c2ccccc2)[nH]c(=S)[nH]c1=O,9,34*,24,0,3,3,-22,-1
O=C(O)c1ccc(Cn2cc(/C=C\[N+](=O)[O-])c3ccccc32)o1,-4,39*,29,19,nt,nt,-29,-4
CC1=CC(C)(C)N(C(=O)CSc2ncn[nH]2)c2ccc(C)cc21,3,56*,19,1,-8,3,-31,4
O=C1/C(=C/c2ccccc2F)SC(=S)N1CC(=O)N1CCCCC1c1cccnc1 (centres undefined),12,-9,37,-12,nt,nt,nt,nt
O=C(CN1C(=O)NC2(CCCC2)C1=O)Nc1cc(S(=O)(=O)N2CCOCC2)ccc1OCC(F)(F)F,-3,-10,29,9,nt,nt,nt,nt
O=C(COc1ccc(Br)cc1Cl)Nn1cnnc1,-6,43*,-32,11,4,-1,42*,-2
COc1ccc(CCN2CC(C(=O)NCc3nc(C)c(C)s3)CCC2=O)cc1 (centres undefined),-2,-10,28,18,nt,nt,nt,nt
O=C(CO)N/N=C/c1cccc(Cl)c1Cl,nt,-1,11,-4,4,12,nt,nt
CC(/C=N/N1CCN(c2ccccc2)CC1)=C\c1ccccc1,2,-1,23,12,3,-2,nt,nt
COc1ccc(C(=O)C2CCCN(Cc3cccc4c3OCO4)C2)cc1OC (centres undefined),5,2,24,8,1,4,nt,nt
CC1=C(c2ccccc2)[N+](=O)C2(CCCC2)N1[O-],8,3,5,10,3,-2,nt,nt
COC(=O)CN(n1cnnc1)S(=O)(=O)c1ccc(C)cc1,2,84*,-40,14,2,0,79*,-13
C=CCN(Cc1cccc(OC)c1OC)C(=O)Oc1ccccc1,0,nt,nt,nt,nt,nt,nt,nt
